In PubChem BioAssay (NCATS):
Results filed as inconclusive are left out. The source made the active and inactive calls. Calls follow the shape of the dose curve; as a rule, active = well fitted curve in the direction sought with a large enough effect; inconclusive = small, poorly fitted or top-dose-only effect, or another doubt; inactive = no such curve, though single readings can be large; an effect the other way counts as inactive or inconclusive.

Experiments:
[1] = target: Glutathione peroxidase 1 (Homo sapiens) (UniProt P07203); assay: Primary qHTS Assay for Inhibitors of Recombinant Selenoprotein Glutathione Peroxidase 1 (GPX1) (AID 1845191); also: nearly all actives have a fitted effect of over 65% in size; as to activity, negative = inhibition: % is scaled to controls: 0 for no effect and ±100 for the full control effect
Chain of Glutathione peroxidase 1 (Homo sapiens) (P07203 whole entry, looked up): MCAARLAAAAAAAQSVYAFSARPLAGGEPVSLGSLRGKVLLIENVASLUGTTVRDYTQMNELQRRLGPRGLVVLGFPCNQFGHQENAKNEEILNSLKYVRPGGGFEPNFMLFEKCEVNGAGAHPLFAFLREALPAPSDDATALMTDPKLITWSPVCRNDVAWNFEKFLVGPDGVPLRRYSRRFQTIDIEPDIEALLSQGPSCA
Procedure, shortened: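 GR-coupled readout: NADPH consumption tracked by fluorescence, ex 340/em 450 nm, at t=0 and after 15 min at RT. Final mix 10 nM GPX1, 1 mM GSH, 0.5 mM CHP, 0.5 mM NADPH, 100 nM GR, 0.01% BSA, following 30 min enzyme–compound preincubation.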

[2] = target: Phospholipid hydroperoxide glutathione peroxidase GPX4 (Homo sapiens) (UniProt P36969); assay: Primary qHTS Assay for Inhibitors of Recombinant Selenoprotein Glutathione Peroxidase 4 (GPX4) (AID 1845192); also: nearly all actives have a fitted effect of over 65% in size; as to activity change, negative = inhibition: series mostly up to about 50 µM; % is scaled to controls: 0 for no effect and ±100 for the full control effect
Chain of Phospholipid hydroperoxide glutathione peroxidase GPX4 (Homo sapiens) (P36969 whole entry, looked up): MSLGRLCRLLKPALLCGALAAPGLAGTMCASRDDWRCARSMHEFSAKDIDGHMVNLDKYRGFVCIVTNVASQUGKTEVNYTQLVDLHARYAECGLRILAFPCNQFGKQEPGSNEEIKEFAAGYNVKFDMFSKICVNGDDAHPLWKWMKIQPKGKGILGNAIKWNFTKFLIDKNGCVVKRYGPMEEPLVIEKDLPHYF
Procedure, shortened: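 Steps: GPX4 plus compound, 30 min RT; add GR/GSH/NADPH master mix; start with cumene hydroperoxide; read 340/450 nm fluorescence at 0 and 15 min. Finals were 200 nM GPX4, 1 mM GSH, 0.5 mM CHP, 0.5 mM NADPH, 100 nM GR.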

[3] = target: Luciferin 4-monooxygenase (Photinus pyralis) (UniProt P08659); assay: Primary firefly luciferase (FLuc) qHTS assay for identification of artifact compounds. (AID 1845220); also: nearly all actives have a fitted effect of over 60% in size;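 as to activity change, negative = inhibition: series mostly up to about 54 µM; plate controls were DMSO vehicle for no effect and no enzyme for full effect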
Procedure, shortened: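 Enzymatic FLuc inhibition assay: compounds pre-exposed to luciferin/ATP (10 uM each) for 15 min, then purified P. pyralis enzyme at 10 nM added. Read-out: luminescence at 5 min.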

[4] = Primary fluorescence-based thiol-reactive (MSTI) qHTS assay for identification of artifact compounds. (AID 1845221);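 also: series mostly up to about 54 µM; thiol-reactive compounds lower the probe fluorescence signal; nearly all actives have a fitted effect of over 65% in size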
Procedure, shortened: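 A multi-concentration qHTS design tested compounds against 4 uM MSTI, pH 7.4 phosphate-buffered saline. Plates were protected from light for 1 h at room temperature before imaging fluorescence.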

[5] = tested on: Nanoluciferase (engineered Oplophorus gracilirostris luciferase); assay: Primary Nanoluciferase (NLuc) qHTS assay for identification of artifact compounds. (AID 1845222);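 also: NLuc secreted into diluted conditioned medium of S16 cells; series mostly up to about 54 µM; 0% = DMSO and -100% = no enzyme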
Procedure, shortened: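 S16 cell supernatant NLuc, 1:55; cpds qHTS; 15 min RT dark; Nano-Glo substrate 1:100, 5 min; luminescence; Hill fit of % inhibition.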

[6] = Primary redox qHTS assay for identification of artifact compounds. (AID 1845223);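 also: 0% = DMSO and 100% = reference compound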
Procedure, shortened: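 Redox-cycling detection via DTT (250 uM final) oxidation coupled to Amplex Red (25 uM)/HRP (250 mU/mL) in HBSS. 15 min preincubation plus 30 min after DTT, room temperature. Ex/Em 525/598 nm; 4-parameter Hill fit against DMSO and 10 uM DA3003.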

Cn1ncc(Cl)c1-c1cc(C(=O)N[C@H](CN)Cc2cccc(F)c2)sc1Cl
inactive: Potency [1] | Potency [2] | Potency [3] | Potency [4] | Potency [5] | Potency [6]

O=C(NCC1CCN(Cc2cccc(Cl)c2)CC1)[C@@H]1CCCN(c2ncnc3c2nc2n3CCCC2)C1
inactive: Potency [1] | Potency [2] | Potency [3] | Potency [4] | Potency [5]

C=C1C(=O)O[C@@H]2[C@H]1CC(=O)[C@H](C)[C@@](O)(C(=O)/C=C/C)[C@H]2OC(=O)C(C)CC (stereo not given in full)
inactive: Potency [1] | Potency [2] | Potency [3] | Potency [4] | Potency [5] | Potency [6]

CC(C)S(=O)(=O)NC[C@H](C)c1ccc(-c2ccc(CCNS(C)(=O)=O)cc2)cc1
inactive: Potency [1] | Potency [2] | Potency [3] | Potency [4] | Potency [5] | Potency [6]

C=C1CC[C@@H]2[C@](C)(CO)[C@H](O)CC[C@@]2(C)[C@@H]1CC(O)C1=CCOC1=O (stereo not given in full)
inactive: Potency [1] | Potency [2] | Potency [3] | Potency [4] | Potency [5] | Potency [6]

CC(C)NCCCn1c(Sc2cc3c(cc2I)OCO3)nc2c(N)ncnc21
inactive: Potency [1] | Potency [2] | Potency [3] | Potency [4] | Potency [5] | Potency [6]

C=CCC1=C[C@]2(OC)[C@H](C)[C@@H](c3ccc4c(c3)OCO4)O[C@]2(OC)CC1=O
inactive: Potency [1] | Potency [2] | Potency [3] | Potency [4] | Potency [5] | Potency [6]

COC1CC(O[C@H]2CC[C@]3(C)C4CC[C@@]5(C)C(=O)[C@]4(CC[C@@H]3C2)CC[C@@H]5C2=CC(=O)OC2)OC(C)C1OC1OC(COC2OC(CO)C(O)C(O)C2O)C(O)C(O)C1O (stereo not given in full)
inactive: Potency [1] | Potency [2] | outcome [3] inactive [at 11.6 µM] | activity change, negative = thiol reactive [4] 91.7% [at 11.5 µM] | activity, negative = inhibition [5] 0% [at 11.6 µM] | redox activity (% of DA3003) [6] 13.6% [at 11.5 µM]

O=C(NCCN1CCN(c2cccc3c2OCCO3)CC1)c1ccc(F)cc1
inactive: Potency [1] | Potency [2] | Potency [3] | Potency [4] | Potency [5] | Potency [6]

C[C@@H]1O[C@@H](O[C@H]2[C@@H](OC(=O)[C@]34CCC(C)(C)CC3C3=CCC5[C@@]6(C)C[C@H](O)[C@H](O[C@@H]7O[C@H](CO)[C@@H](O)[C@H](O)[C@H]7O[C@@H]7OC[C@@H](O)[C@H](O)[C@H]7O)[C@@](C)(C(=O)O)C6CC[C@@]5(C)[C@]3(C)CC4)OC[C@H](O)[C@@H]2O)[C@H](O)[C@H](O)[C@H]1O[C@@H]1OC[C@@H](O)[C@H](O)[C@H]1O (stereo not given in full)
inactive: outcome [1] inactive [at 9.52 µM] | activity change, negative = inhibition [2] 1.61% [at 9.73 µM] | outcome [3] inactive [at 11.6 µM] | activity change, negative = thiol reactive [4] 151% [at 11.5 µM] | activity, negative = inhibition [5] 3.4% [at 11.6 µM] | redox activity (% of DA3003) [6] 18.4% [at 11.5 µM]

O=C(Nc1ccc2[nH]c(=O)oc2c1)C(=O)N1CCC(Cc2ccc(F)cc2)CC1
inactive: Potency [1] | Potency [2] | Potency [3] | Potency [4] | Potency [5] | Potency [6]

Fc1ccc(-n2cc(CCCCN3CCC4(CC3)OCc3ccccc34)c3ccccc32)cc1
inactive: Potency [1] | Potency [2] | Potency [3] | Potency [4] | Potency [5] | Potency [6]

CC(C)=C1C[C@@]2(C)C(=CC1=O)CC[C@@H](OC(=O)/C(C)=C/CO)[C@@H]2C
inactive: Potency [1] | Potency [2] | Potency [3] | Potency [4] | Potency [5] | Potency [6]

Nc1nccc(-c2c(-c3ccc(F)cc3)ncn2C2CCCCC2)n1
inactive: Potency [1] | Potency [2] | Potency [3] | Potency [4] | Potency [5] | Potency [6]

CC(C)[C@@H](c1ccc(C(F)(F)F)cc1CN(Cc1cc(C(F)(F)F)cc(C(F)(F)F)c1)c1nnn(C)n1)N1CCC(C(=O)O)CC1
inactive: Potency [1] | Potency [2] | Potency [3] | Potency [4] | Potency [5] | Potency [6]

O=C(COc1ccc(C(=O)c2ccccc2)cc1)NC1CCN(Cc2ccccc2)CC1
inactive: Potency [1] | Potency [2] | Potency [3] | Potency [4] | Potency [5] | Potency [6]

CCCn1ncc(CN2CCCC(C(=O)c3cccc(OC(C)C)c3)C2)c1C (stereo not given)
inactive: Potency [1] | Potency [2] | Potency [3] | Potency [4] | Potency [5] | Potency [6]

O=C(Nc1cccnc1)c1cc(-c2ccnc(F)c2)ccc1OCc1ccccc1
inactive: Potency [1] | Potency [2] | Potency [3] | Potency [4] | Potency [5] | Potency [6]

CCCCc1ccc(NS(=O)(=O)c2ccc(F)cc2)cc1
inactive: Potency [1] | Potency [2] | Potency [3] | Potency [4] | Potency [5] | Potency [6]

CC(=O)O[C@H]1[C@@]2(O)C[C@H](C)[C@H](OC(=O)c3ccccc3)[C@@H]2[C@@H](OC(=O)CO)[C@]2(OC(C)=O)C[C@H]3C(=O)C(C)(C)C[C@@H]3[C@@]1(C)[C@H]2OC(C)=O
inactive: Potency [1] | Potency [2] | Potency [3] | Potency [4] | Potency [5] | Potency [6]

O=C(NCCN1CCC(n2c(=O)[nH]c3ccccc32)CC1)c1ccc2ccccc2c1
inactive: Potency [1] | Potency [2] | Potency [3] | Potency [4] | Potency [5] | Potency [6]
